Unmarked numbers belong to inactive results. The call rests on the fitted dose curve; in most records, active means well fitted curve in the direction sought with a large enough effect; inconclusive means small, poorly fitted or top-dose-only effect, or another doubt; inactive means no such curve, though single readings can be large or run the other way.

This assay can be described thus: Quantitative high throughput screen to test cell viability of anti-malarial compounds targeting the delayed death phenotype. The settings on record: HepG2 viability, CellTiter-Glo luminescence, 48 h. The source says: NIH Molecular Libraries Probe Production Network [MLPCN] NIH Chemical Genomics Center [NCGC] MLPCN Grant: R21 NS059500 Assay Provider: David Fidock and Eric Ekland, Columbia University The goal of this screen is to measuer the cytoxoxicity (against HepG2 cell line) of a set of anti-malarial compounds that target the delayed death pheonotype, by inhibiting the development of the apicoplast in the malarial parasite Plasmodium falciparum (described below) The biochemical processes that make this organelle essential for erythrocytic stage parasites are not well understood. However, antibiotics, such as azithromycin and tetracycline, which target the apicoplast translational machinery, have a potent antimalarial effect. […] We have developed a cell-based assay that measures parasite growth based on the expression of an integrated copy of a firefly luciferase reporter. To detect small molecules that cause this 'delayed death' phenotype, erythrocytes infected with the luciferase-expressing parasites were incubated with compounds for either one or two generations, corresponding to 48 and 96 hours, respectively. Compounds that inhibit parasite growth in the second generation, but not the first, should be enriched in antimalarials that target the apicoplast. Growth inhibition is detected by a decrease in luciferase activity
Cells were plated at a density of 2000 cells/well/5uL in 1536 well white tissue culture plate with culture medium. Triplicate plates were prepared. Plates were incubated at 37C, 5% CO2 for 5 hours and then 23nL of compounds and positive control were transferred to the assay plates. Tetraoctylammonium bromide was added as a positive control. Plates were then incubated at 37C, 5% CO2 for 48 hours. 5 uL of CellTitler-Glo buffer was added to each well and then incubated for 30 min at room temperature. Luminescence was measured using ViewLux (1 second, slow, 2X).
With `CN(C)S(=O)(=O)c1cc(NC(=O)C2=COCCO2)ccc1Cl`, the max response was 13.5%.

For `CCCc1cc(=O)oc2cc(OC(C)C(=O)NCc3ccccn3)c(Cl)cc12` (stereo not drawn), the max response was 11.2%.

Turning to `N#Cc1cccc(NC(=O)Cn2c3[n+](c4ccc(C(F)(F)F)cc42)CCCCC3)c1`, the max response is 14.7%.
